Structures are written as SMILES. Active and inactive are the calls of the source.

From PubChem BioAssay come the findings set out here.

For assay [1], the system named is PRMT1 (protein arginine N-methyltransferase 1). Nature of the assay: PRMT1 binders on small-molecule microarrays, primary screen, biochemical, small-molecule microarray, 635 nm fluorescence (AID 1088).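 Also: binding of Prmt1 protein to compounds spotted on small-molecule microarray slides.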 As to conditions: small-molecule microarray binding, higher = more signal.
Assay [2] is described as follows: yeast growth modulation, basal conditions, primary screen, YJM789 clinical isolate, OD600, 24 h (AID 1089).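 Also: growth of clinical yeast isolate S. cerevisiae YJM 789 seeded 1000 cells per well; test concentration not given here.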 As to conditions: S. cerevisiae YJM789 growth, higher = more signal, called active from +8 up or from −8 down.
Assay [3] in a line: fission yeast growth modulation, primary screen, strain 972, OD600, 24 h, no modulator (AID 1090).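 Also: basal condition with compound alone and no growth modifier present; test concentration not given here.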 The following applies: S. pombe 972 growth, higher = more signal, called active from +8 up or from −8 down.
Assay [4] can be described thus: S. cerevisiae growth modulation with rapamycin, primary screen, strain BY4716, OD600, 96 h (AID 1091). Also: test concentration not given here. As to conditions: higher = more signal, called active from +8 up or from −8 down.
In assay [5] the target is Torsin-1A-interacting protein 2 (Homo sapiens) (UniProt Q8NFQ8). Nature of the assay: LULL1 binders on small-molecule microarray, primary screen, cell lysate, human LULL1 lysate, 635/667 nm fluorescence (AID 1092).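 Also: probe is lysate of COS7 cells overexpressing human LULL1; score merges per-feature 667 nm fluorescence with signal-to-noise.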 The following applies: hLULL1 lysate binding, 635 nm fluorescence, higher = more signal.
Chain of Torsin-1A-interacting protein 2 (Homo sapiens) (Q8NFQ8 whole entry, looked up): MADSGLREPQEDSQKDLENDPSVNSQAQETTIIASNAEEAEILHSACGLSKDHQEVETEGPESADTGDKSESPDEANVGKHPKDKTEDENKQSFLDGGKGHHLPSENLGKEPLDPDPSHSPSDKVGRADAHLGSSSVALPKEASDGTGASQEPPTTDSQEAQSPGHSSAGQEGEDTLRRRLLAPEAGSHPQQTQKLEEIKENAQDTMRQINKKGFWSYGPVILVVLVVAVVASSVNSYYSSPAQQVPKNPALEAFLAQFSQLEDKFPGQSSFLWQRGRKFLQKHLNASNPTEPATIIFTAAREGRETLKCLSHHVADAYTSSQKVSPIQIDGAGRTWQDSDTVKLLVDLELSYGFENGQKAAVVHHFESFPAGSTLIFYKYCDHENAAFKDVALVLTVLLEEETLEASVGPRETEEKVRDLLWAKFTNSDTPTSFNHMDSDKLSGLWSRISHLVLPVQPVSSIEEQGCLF
The nature of assay [6]: E. coli growth modulation, two-sided OD650, primary screen, E. coli filamentation project, strain DRC41, 24 h (AID 1093).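 Also: MC1000 strain lacking acrAB efflux and sulA so SOS filamentation is blocked; test concentration not given here.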 The following applies: OD650, 24 h, higher = more signal, called active from +8 up or from −8 down.
Assay [7] can be described thus: small-molecule microarray binders of probe aLefty2, primary screen, biochemical, biotinylated probe, 635/667 nm fluorescence (AID 1094).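 Also: score merges spot fluorescence near 667 nm with spot signal-to-noise ratio.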 The following applies: higher = more signal.
Assay [8] deals with Noggin (protein binding on small-molecule microarray). Briefly: Noggin binders on small-molecule microarray, primary screen, biochemical, 635/667 nm fluorescence (AID 1095).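 Also: score merges 667 nm feature fluorescence with signal to noise over triplicate slides.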 The following applies: 635 nm fluorescence, higher = more signal.
For assay [9], the target named is Neurogenic locus notch homolog protein 3 (Homo sapiens) (UniProt Q9UM47). Briefly: NOTCH3 binders on small-molecule microarray, primary screen, biochemical, 635/667 nm fluorescence (AID 1096). The following applies: NOTCH3 binding, 635 nm fluorescence, higher = more signal.
Chain of Neurogenic locus notch homolog protein 3 (Homo sapiens) (Q9UM47 whole entry, looked up): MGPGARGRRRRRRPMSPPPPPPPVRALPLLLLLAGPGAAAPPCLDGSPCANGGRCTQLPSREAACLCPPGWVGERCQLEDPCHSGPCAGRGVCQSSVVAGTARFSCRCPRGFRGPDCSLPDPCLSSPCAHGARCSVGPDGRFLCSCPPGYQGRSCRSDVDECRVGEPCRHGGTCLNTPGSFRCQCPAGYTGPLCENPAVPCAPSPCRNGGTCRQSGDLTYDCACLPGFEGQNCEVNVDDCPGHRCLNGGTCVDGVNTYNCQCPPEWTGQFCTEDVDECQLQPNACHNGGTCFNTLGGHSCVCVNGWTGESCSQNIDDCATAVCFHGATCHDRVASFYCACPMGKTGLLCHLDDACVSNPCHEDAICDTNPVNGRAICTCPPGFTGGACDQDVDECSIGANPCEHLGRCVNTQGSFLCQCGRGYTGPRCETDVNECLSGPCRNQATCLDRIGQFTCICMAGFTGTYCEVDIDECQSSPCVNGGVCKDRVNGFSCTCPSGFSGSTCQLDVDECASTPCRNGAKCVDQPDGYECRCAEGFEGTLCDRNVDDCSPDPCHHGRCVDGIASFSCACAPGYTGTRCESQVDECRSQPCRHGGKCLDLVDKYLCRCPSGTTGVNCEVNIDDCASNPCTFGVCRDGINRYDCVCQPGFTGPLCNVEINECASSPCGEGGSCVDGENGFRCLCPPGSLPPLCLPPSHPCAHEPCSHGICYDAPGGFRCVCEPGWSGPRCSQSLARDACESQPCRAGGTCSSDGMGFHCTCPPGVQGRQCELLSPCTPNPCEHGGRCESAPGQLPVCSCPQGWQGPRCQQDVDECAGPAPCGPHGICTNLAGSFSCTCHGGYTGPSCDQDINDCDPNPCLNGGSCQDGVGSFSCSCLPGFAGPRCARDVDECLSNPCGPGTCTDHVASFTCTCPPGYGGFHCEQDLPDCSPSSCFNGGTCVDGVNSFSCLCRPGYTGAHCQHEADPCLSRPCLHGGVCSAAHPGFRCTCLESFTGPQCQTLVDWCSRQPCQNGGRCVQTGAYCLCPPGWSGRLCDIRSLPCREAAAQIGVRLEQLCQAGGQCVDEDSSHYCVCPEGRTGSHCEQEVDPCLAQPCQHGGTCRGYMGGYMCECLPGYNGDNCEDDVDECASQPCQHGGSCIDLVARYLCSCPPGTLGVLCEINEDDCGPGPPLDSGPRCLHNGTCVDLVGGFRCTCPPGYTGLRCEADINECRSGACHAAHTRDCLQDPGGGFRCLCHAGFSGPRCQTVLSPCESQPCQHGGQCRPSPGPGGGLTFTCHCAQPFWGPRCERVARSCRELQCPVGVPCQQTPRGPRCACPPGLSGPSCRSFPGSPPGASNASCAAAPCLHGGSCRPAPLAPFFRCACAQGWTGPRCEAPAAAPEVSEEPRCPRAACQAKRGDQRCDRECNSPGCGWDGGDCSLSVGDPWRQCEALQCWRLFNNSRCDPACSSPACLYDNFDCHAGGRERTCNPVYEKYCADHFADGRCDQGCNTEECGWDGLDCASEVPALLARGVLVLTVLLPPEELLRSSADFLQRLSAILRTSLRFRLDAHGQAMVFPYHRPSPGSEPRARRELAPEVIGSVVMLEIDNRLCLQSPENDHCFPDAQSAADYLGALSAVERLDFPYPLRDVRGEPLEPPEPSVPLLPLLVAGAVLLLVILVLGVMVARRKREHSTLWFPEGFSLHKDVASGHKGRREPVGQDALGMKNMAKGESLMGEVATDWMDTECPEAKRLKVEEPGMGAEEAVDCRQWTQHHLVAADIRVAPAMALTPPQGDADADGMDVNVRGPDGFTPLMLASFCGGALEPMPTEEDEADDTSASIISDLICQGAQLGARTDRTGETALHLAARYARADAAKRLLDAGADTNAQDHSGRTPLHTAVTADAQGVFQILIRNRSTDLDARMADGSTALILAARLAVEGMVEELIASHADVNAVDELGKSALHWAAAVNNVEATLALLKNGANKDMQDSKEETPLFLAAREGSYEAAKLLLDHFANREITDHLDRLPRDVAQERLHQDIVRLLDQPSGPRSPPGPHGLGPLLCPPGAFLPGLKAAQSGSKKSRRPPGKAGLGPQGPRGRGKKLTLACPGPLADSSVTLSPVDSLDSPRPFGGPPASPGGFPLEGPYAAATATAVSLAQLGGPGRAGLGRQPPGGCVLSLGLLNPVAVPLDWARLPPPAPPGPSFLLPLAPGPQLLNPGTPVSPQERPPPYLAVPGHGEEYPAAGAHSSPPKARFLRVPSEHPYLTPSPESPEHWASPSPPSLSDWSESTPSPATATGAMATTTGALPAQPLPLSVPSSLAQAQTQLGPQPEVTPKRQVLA
Assay [10] can be described thus: small-molecule microarray binders of probe aEGFR, primary screen, biochemical, biotinylated probe, 635/667 nm fluorescence (AID 1097).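 Also: probe is a biotinylated anti-EGFR antibody binding compounds printed on slides; score combines fluorescence near 667 nm and signal to noise of each spot.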 The following applies: higher = more signal.
In assay [11] the test system is Plasmodium falciparum Sir2 (PF13_0152, Sir2A). Briefly: pfSir2 binders on small-molecule microarrays, primary screen, biochemical, small-molecule microarray, 635 nm fluorescence (AID 1098).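 Also: score merges spot fluorescence intensity with its signal-to-noise ratio.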 As to conditions: small-molecule microarray binding, fluorescence 635 nm; higher = more signal.
Assay [12] is described as follows: small-molecule microarray binders of probe aDKK1, primary screen, biochemical, biotinylated probe, 635/667 nm fluorescence (AID 1099).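 Also: score merges 667nm spot fluorescence with signal to noise across triplicate slides; reference of the scale not given here.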 As to conditions: higher = more signal.
The nature of assay [13]: small-molecule microarray binders of probe aCHRDL2, primary screen, biochemical, biotinylated probe, 635/667 nm fluorescence (AID 1100). The following applies: higher = more signal.
A short description of assay [14]: splicing luciferase reporter signal modulators, primary screen, spliceosome inhibition project, cell-based, HEK293, splice +/- reporter (AID 1101).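 Also: HEK293 cells carrying a splicing-competent luciferase reporter gene; test concentration not given here.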 The following applies: luminescence, 24 h, higher = more signal, called active from +8 up or from −8 down. (In general: A reporter such as luciferase makes a cellular process visible.)
In assay [15] the target is Fibroblast growth factor 10 (Homo sapiens) (UniProt O15520). Briefly: FGF10 binders on small-molecule microarrays, primary screen, biochemical, small-molecule microarray, 635 nm fluorescence (AID 1102). The following applies: FGF10 binding, fluorescence 635 nm, higher = more signal.
Chain of Fibroblast growth factor 10 (Homo sapiens) (O15520 whole entry, looked up): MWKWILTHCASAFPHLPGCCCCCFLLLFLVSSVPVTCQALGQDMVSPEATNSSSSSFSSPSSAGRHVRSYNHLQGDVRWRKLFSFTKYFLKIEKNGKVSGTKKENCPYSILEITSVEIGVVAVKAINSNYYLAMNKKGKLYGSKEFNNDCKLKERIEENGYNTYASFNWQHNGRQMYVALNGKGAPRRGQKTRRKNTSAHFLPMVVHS
In assay [16] the test system is glycogen synthase kinase-3 (GSK3A per assay name; protocol says GSK3B). Nature of the assay: GSK3 binders on small-molecule microarrays, primary screen, biochemical, small-molecule microarray, 635 nm fluorescence, GSK3A (AID 1103). Also: the record names both GSK3A and GSK3B. The following applies: small-molecule microarray binding, fluorescence 635 nm; higher = more signal.
Assay [17] deals with Epidermal growth factor receptor (Homo sapiens) (UniProt P00533). Nature of the assay: EGFR binders on small-molecule microarrays, primary screen, biochemical, small-molecule microarray, 635 nm fluorescence (AID 1104).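 Also: score merges 667 nm emission intensity with spot signal to noise over triplicate slides.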 As to conditions: EGFR binding, higher = more signal.
Chain of Epidermal growth factor receptor (Homo sapiens) (P00533 whole entry, looked up): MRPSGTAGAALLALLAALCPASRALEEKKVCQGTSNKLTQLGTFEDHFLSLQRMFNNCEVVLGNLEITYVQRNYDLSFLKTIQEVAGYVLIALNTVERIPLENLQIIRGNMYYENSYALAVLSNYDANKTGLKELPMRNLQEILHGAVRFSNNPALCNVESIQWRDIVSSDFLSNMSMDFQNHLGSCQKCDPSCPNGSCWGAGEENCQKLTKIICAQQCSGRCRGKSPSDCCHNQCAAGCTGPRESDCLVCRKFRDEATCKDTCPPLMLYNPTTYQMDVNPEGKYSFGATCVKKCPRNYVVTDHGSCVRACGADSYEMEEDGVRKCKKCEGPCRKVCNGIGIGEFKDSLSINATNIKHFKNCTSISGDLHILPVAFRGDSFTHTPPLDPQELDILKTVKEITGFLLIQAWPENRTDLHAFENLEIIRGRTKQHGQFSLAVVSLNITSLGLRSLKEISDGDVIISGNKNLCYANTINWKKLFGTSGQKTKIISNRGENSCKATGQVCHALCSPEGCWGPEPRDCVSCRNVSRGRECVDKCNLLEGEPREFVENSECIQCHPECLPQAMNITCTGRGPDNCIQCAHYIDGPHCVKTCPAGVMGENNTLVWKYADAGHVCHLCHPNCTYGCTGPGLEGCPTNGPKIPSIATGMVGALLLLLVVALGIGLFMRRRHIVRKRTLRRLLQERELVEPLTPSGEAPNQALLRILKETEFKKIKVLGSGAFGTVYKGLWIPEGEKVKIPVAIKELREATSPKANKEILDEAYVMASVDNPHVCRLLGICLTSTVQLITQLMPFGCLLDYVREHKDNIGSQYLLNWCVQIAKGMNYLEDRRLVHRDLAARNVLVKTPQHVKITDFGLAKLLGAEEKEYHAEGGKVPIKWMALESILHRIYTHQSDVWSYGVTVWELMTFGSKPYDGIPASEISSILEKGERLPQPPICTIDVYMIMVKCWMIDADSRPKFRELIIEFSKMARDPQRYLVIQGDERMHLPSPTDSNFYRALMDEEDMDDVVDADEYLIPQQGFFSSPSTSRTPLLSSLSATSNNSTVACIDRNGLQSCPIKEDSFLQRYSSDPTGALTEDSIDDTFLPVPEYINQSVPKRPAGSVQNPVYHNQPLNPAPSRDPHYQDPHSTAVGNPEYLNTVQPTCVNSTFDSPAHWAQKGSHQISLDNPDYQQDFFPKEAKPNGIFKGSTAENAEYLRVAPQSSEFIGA
In assay [18] the target is Follistatin-related protein 3 (Homo sapiens) (UniProt O95633). Nature of the assay: FSTL3 binders on small-molecule microarrays, primary screen, biochemical, small-molecule microarray, 635 nm fluorescence (AID 1105).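 Also: score merges emission near 667 nm and signal to noise per printed spot across three slides.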 The following applies: FSTL3 binding, higher = more signal.
Chain of Follistatin-related protein 3 (Homo sapiens) (O95633 whole entry, looked up): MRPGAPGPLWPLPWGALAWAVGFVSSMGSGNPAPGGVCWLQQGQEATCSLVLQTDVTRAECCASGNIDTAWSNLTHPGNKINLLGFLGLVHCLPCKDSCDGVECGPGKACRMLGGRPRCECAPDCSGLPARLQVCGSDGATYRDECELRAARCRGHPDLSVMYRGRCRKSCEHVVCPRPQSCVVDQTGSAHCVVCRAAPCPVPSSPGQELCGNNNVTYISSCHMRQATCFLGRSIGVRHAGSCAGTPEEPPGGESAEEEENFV
In assay [19] the target is Dickkopf-related protein 1 (Homo sapiens) (UniProt O94907). Briefly: DKK1 binders on small-molecule microarrays, primary screen, biochemical, small-molecule microarray, 635 nm fluorescence scan (AID 1106).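 Also: score merges emission near 667 nm with signal to noise over three replicate slides.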 The following applies: DKK1 binding, higher = more signal.
Chain of Dickkopf-related protein 1 (Homo sapiens) (O94907 whole entry, looked up): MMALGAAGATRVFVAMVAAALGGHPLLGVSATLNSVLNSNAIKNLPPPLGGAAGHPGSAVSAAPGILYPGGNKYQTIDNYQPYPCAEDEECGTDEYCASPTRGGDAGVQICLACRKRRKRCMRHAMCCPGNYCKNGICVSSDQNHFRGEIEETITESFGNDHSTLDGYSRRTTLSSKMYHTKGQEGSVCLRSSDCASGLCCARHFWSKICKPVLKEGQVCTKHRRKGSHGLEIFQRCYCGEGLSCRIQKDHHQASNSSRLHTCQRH
Assay [20] deals with Inhibin beta A chain (activin A). Briefly: INHBA (activin A) binders on microarrays, primary screen, biochemical, small-molecule microarray, 635 nm fluorescence scan (AID 1107).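 Also: mouse activin A protein probed at 4.33 µg/mL on printed slides; score merges bound-protein fluorescence near 667 nm with spot signal-to-noise.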 The following applies: small-molecule microarray binding, higher = more signal.

Regarding `CO[C@H]1COC(=O)[C@@H](Cc2ccccc2)NC(=O)[C@@H](C)COC(=O)CC=C[C@@H]1C`, the composite z-score in assay [1] was 0.633; in assay [5], -1.09; in assay [7], -0.202; in [8], 1.48; in [9], 0.269; in [10] it was -0.096. The composite z-score is 0.318 in [11]; -0.63 in [12]; -1.46 in [13]; 0.42 in assay [15]; -0.0524 in assay [16]; 0.954 in [17]. The composite z-score in [18] amounted to 0.439; in [19] it was 0.913; in [20], 1.31. The z-score was -0.236 (inactive) in [2]; -0.669 (inactive) in assay [3]; -0.555 (inactive) in [4]; 0.395 (inactive) in assay [6]; 0.105 (inactive) in [14].
As for `COCCOC(=O)N1C(=O)[C@@]2(c3cc(C#CCNC(N)=O)ccc31)[C@H](C(=O)N1CCCCCCC1)[C@H]1C(=O)O[C@H](c3ccccc3)[C@H](c3ccccc3)N1[C@@H]2c1ccccc1OCCO`, the composite z-score in assay [1] is 1.2; in assay [5], 2.05; in assay [7], 0.957; in [8] it was 0.601; in assay [9], 1.04; in assay [10] it was 0.295. The composite z-score in [11] was 0.733; in assay [12] it was 1.46; in [13] it was 0.734; in assay [15], 0.718; in assay [16], 0.205; in assay [17], 0.79. The composite z-score amounted to 1.22 in [18], 0.485 in assay [19] and 1.33 in assay [20]. Also, the z-score in assay [2] is 1.42 (inactive); in [3], -0.922 (inactive); in [4], 3.58 (inactive); in [6], -0.698 (inactive); in assay [14], -0.12 (inactive).
`C=CCC1=C[C@H]2[C@H]([C@@H]3C=C[C@]2(CC=C)C(=O)[C@]32CO2)[C@@]2(CO2)C1=O`: the composite z-score stood at 0.388 in assay [1]; 0.756 in assay [5]; 0.233 in assay [7]; 1.65 in [8]; 0.183 in assay [9]; 0.148 in assay [10]. The composite z-score was 1.29 in assay [11]; -0.354 in assay [12]; -0.69 in assay [13]; 1.14 in assay [15]; -0.0104 in [16]; 1.58 in assay [17]. Further, the composite z-score in [18] is 1.31; in assay [19], 1.8; in assay [20] it was 1.9. The z-score was 0.683 (inactive) in assay [2]; -21.2 (active) in [3]; -4.1 (inactive) in [4]; 2.54 (inactive) in [6]; -0.414 (inactive) in assay [14].
For `C[C@@H]1CC[C@H]2C(=O)N3[C@@H](CC[C@@H](C)[C@@H]3c3cccc(N4CCOCC4)c3)C(=O)N2[C@H]1c1cccc(Br)c1`, the composite z-score was 0.969 in assay [1]; 1.6 in [5]; 0.075 in assay [7]; 0.964 in assay [8]; 0.981 in [9]; 0.161 in [10]. Moreover, the composite z-score in assay [11] amounted to 1.1; in [12], 0.113; in assay [13], 0.26; in assay [15] it was 0.695; in assay [16], 0.989; in assay [17], 0.31. The composite z-score came out at 0.53 in assay [18], 0.327 in assay [19] and 0.6 in assay [20]. Also, the z-score in assay [2] is -0.586 (inactive); in [3], -3.26 (inactive); in assay [4] it was -1.19 (inactive); in assay [6] it was 0.732 (inactive); in assay [14] it was 0.0479 (inactive).
As for `COc1ccc(CCN2C(=O)[C@@]3(c4ccc([N+](=O)[O-])cc4)CC(=O)N(CC45CC6CC(CC(C6)C4)C5)[C@@H]3c3ccc(CO)cc32)cc1`, the composite z-score in assay [1] was 1.55; in [5], 2.09; in [7], 0.141; in [8], -0.223; in [9] it was 0.294; in assay [10] it was -0.109. Besides, the composite z-score is 1.42 in assay [11]; 0.463 in [12]; 0.761 in [13]; -0.212 in assay [15]; 0.592 in assay [16]; -0.645 in assay [17]. The composite z-score in assay [18] is -0.203; in [19], -0.369; in assay [20], 0.718. The z-score in [2] was 0.0722 (inactive); in [3] it was -0.3 (inactive); in assay [4] it was -1.6 (inactive); in [6] it was -0.463 (inactive); in [14], -0.604 (inactive).
Regarding `O=C1NC(=O)C2C1C=CC(C(O)C=Cc1ccc([N+](=O)[O-])cc1)N2Nc1ccccn1` (stereo not given), the composite z-score is 0.403 in assay [1]; 1.51 in assay [5]; 0.0866 in assay [7]; 0.289 in assay [8]; -0.135 in assay [9]; -0.094 in [10]. Further, the composite z-score is 1.1 in assay [11]; 0.141 in [12]; 0.239 in assay [13]; 0.267 in [15]; -0.0039 in assay [16]; 1.07 in assay [17]. For the same molecule, the composite z-score was 0.479 in [18], 0.697 in [19] and 1.32 in [20]. The z-score was 0.459 (inactive) in [2]; 1.31 (inactive) in [3]; -0.108 (inactive) in assay [4]; -0.298 (inactive) in assay [6]; 1.5 (inactive) in assay [14].
